The results in this text go back to PubChem BioAssay (EPA / NIEHS).

Calls of active or inactive are those of the source. The calls were made as follows: active = hit-call score of the fitted dose curve at least 0.9, where 1 is the maximum; inactive = score below 0.9.

Read-out in the experiment: Cyclin Dependent Kinase Inhibitor 1A (CDKN1A), CDKN1A (gene 1026)
As to the kind of experiment: LTEA_HepaRG_CDKN1A: Life Technologies and Expression Analysis (LTEA) Assay for Cyclin Dependent Kinase Inhibitor 1A (CDKN1A) using HepaRG (AID 2283450). The settings on record: mRNA level, 48 h; actives raise or lower the signal. As for the experimental part: LTEA_HepaRG is a cell based, multiplexed-readout assay that uses HepaRG, a human liver cell line, with measurements taken at 48 hours after chemical dosing on a 96-well plate.LTEA_HepaRG_CDKN1A is one of 102 assay component(s) measured in the LTEA HepaRG cell culture assay. It is a marker of Cell proliferation, survival, death.Data from the assay component LTEA_HepaRG_CDKN1A was analyzed into 1 endpoint. This assay endpoint, LTEA_HepaRG_CDKN1A, was analyzed with bidirectional fitting relative to DMSO as the negative control and baseline of activity. Using a type of inducible reporter, measures of mRNA induction for gain or loss-of-signal activity can be used to understand regulation of transcription factor activity. To generalize the intended target to other relatable targets, this assay endpoint is annotated to the cell cycle intended target family, where the subfamily is Cell proliferation, survival, death.
A total of 1060 chemcials from the ToxCast library were tested in eight-point concentration-response experiments. Cell culture and cytotoxicity assays were conducted at Thermo Fisher Scientific's Custom Services facility (Madison, WI). A single lot of human HepaRG cells (Thermo Fisher Scientific, Frederick, MD) was used for the cell culture experiments. 96-well format collagen type I coated plates of human HepaRG cells were prepared using established methods. Briefly, cryopreserved HepaRG cells were thawed, plated at a density of approximately 100,000 cells/well in HepaRG Thaw, Plate, and General Purpose media (HPRG770, Thermo Fisher Scientific), and incubated for 48 hours. 0.5% DMSO was selected as vehicle control to balance the requisite need of DMSO in HepaRG cultures to maintain differentiation (for example, baseline metabolism, proportions of hepatocytes vs. cholangiocytes), while enabling further hepatic receptor pathway activation (for example, PXR and CAR) in response to chemical exposure. 48 hours after plating, the culture medium was replaced with HepaRG Serum-Free Incudtion Media. Cells were exposed to each test chemical in duplicate and maintained in CO2 incubators for another 48 hours. Chemical plates were thawed to room temperature and 200x concentrations of treatment groups were prepared. 8-point conentration-reponse curves were made with the highest exposure at 100 uM, followed by half-log dilutions, all in 0.5% DMSO. Each test plate contained variouse controls, induction positive controls (1mM phenobarbital), cytotoxicity positive controls ([…] aflatoxin B1), vehicle controls (0.5% DMSO), and total lysis controls (0.5% DMSO). Cell morphology images were taken using an Essen IncuCyte FLR automated microscope, with six 96-well plates imaged in about 24 minutes. Images were captured and exported and JPEG files. Spent culture media was transfered to black-well plates for the LDH assay, and remaining media was sorted at -80 C for later use. Cells were treated with RLT buffer and frozen until shipped for gene expression analysis. Total RNA was isolated from the cell suspension in 75 uL of Buffer RLT (Qiagen, Germantown, MD 20874) by Quintiles/Expression Analysis (Durham, NC) using a custom isolation procedure. Total RNA from each plate well was transferred to a preamplification plate. Fluidigm's 96.96 Dynamic ArrayTM (Fluidigm, Amsterdam, the Netherlands) technology was used for gene expression analyses by quantitative reverse transcription polymerase chain reaction (qRT-PCR, performed by Quintiles/Expression Analysis, Durham, NC)89. Standard TaqManTM Assays (Applied Biosystems/ThermoFisher Scientific, Foster City, CA) were used to assess the expression of 93 genes selected based on their selectivity and sensitivity to important hepatic receptors known to be modulated by environmental chemicals; importance in human hepatocyte functionality; and hepatotoxicity. […]
As to `Oc1ccccc1`, the compound was called inactive.

Take `Clc1cc(Cl)c2c(c1)N=C1CCCCCN1C2`: the result was inactive.

Consider `NCc1cccc(C2CCN(C(=O)c3ccc(C#Cc4ccccc4F)o3)CC2)c1`, for which the outcome was inactive.

For the compound `Cc1ccc2oc(CN(Cc3ccccc3)C(=O)Nc3c(F)cc(F)cc3F)c(-c3ccc(Cl)cc3)c2c1`, the compound was classed as inactive.

For the compound `CN1C(=O)N(c2ccccc2Br)Cc2cnc(Nc3ccc4c(c3)OCC(CO)O4)nc21` (stereo not given), the call was inactive.

Regarding `CCO[Si](CCCNC(N)=O)(OCC)OCC`, the compound was classed as inactive.

As for `Cc1occc1C(=O)Nc1ccc(C(=O)N2CCC(F)(F)/C(=C\C(=O)N3CCC(N4CCCCC4)CC3)c3ccccc32)cc1`, the compound was called inactive.

Take `COCC(C)OCC(C)OCC(C)O` (stereo not given): the compound was classed as inactive.

`CC[C@H](NC(=O)c1cc(F)ccc1NS(=O)(=O)c1cccc2cccnc12)c1ccccc1`: the compound was called inactive.

In the case of `CC(C)(c1cc(Br)c(O)c(Br)c1)c1cc(Br)c(O)c(Br)c1`, the AC50 (commonly the midpoint of the concentration-response curve, whichever way the signal moves) was 92.3 µM (active).

`CCOC(=O)O[C@H](C)OC(=O)c1ccc2c(c1)cc(C(=O)NC1CCN(C(C)C)CC1)n2Cc1cc(-c2ccc(Cl)s2)on1`: the compound was called inactive.

In the case of `C[C@]12CC[C@@H]3c4ccc(O)cc4CC[C@H]3[C@@H]1CCC2=O`, the result was inactive.

With `Clc1ccccc1C(c1ccccc1)(c1ccccc1)n1ccnc1`, the concentration at half-maximal activity (AC50) was 91.2 µM (active).

As to `O=C(Nc1ccc(Cl)cc1)Nc1ccc(Cl)c(Cl)c1`, the compound was called inactive.

On to `COc1ccc2cc(S(=O)(=O)N[C@H](CC(=O)N[C@H](Cc3ccc(CN4[C@H](C)CCC[C@@H]4C)cc3)C(=O)N(C)C(C)C)c3ccc4c(c3)OCO4)ccc2c1`, for which the compound was called inactive.

For `Oc1ccc2ccccc2c1`, the result was inactive.

As to `CCN(CC)C(=O)c1cc(S(=O)(=O)Cc2ccccc2)c(N2CCC(c3ccccc3)CC2)cc1N(CC)CCN(C)C`, the result was inactive.

Regarding `CCN(Cc1cccnc1)C(=O)c1cccc(Cl)c1[C@]1(C)C(=O)N(Cc2ccc(OC)cc2OC)c2ccc(Cl)cc21`, the AC50 is 11.6 µM (active).

For the compound `CCCC(=O)OCCC(C)C`, the compound was called inactive.

In the case of `O=C1CCC(C2CCCCC2)CC1`, the compound was called inactive.

For the compound `CN(C)C(=O)C1(N2CCCCC2)CCN(CC[C@@]2(c3ccc(Cl)c(Cl)c3)CN(C(=O)c3ccccc3)CCO2)CC1`, the AC50 is 84.3 µM (active).

Turning to `OC12N=C(c3ccccc3)SC1Cc1cc(Cl)ccc12` (stereo not given), the compound was called inactive.

On to `O=C(OCCCCCCOC(=O)c1ccccc1)c1ccccc1`, for which the compound was called inactive.

For `O=C=NCCCCCCN=C=O`, the call was inactive.

Turning to `c1ccc(C[n+]2cccc3ccccc32)cc1`, the AC50 is 50 µM (active).

As for `CCCCCCCCCCCO`, the call was inactive.

Take `CCCCCCCCCCCCO`: the call was inactive.

`c1ccc2ccccc2c1`: the compound was called inactive.

In the case of `Cc1ncc(CO)c(CO)c1O`, the call was inactive.

`c1ccc2n[nH]nc2c1`: the call was inactive.

Consider `CCCCCc1ccc(N)cc1`, for which the compound was classed as inactive.

Take `CCCOC(=O)c1cc(O)c(O)c(O)c1`: the compound was classed as inactive.

As for `NC(=O)c1nc(-c2cccc(-c3cc(F)ccc3OCC(F)(F)C(F)(F)F)c2)n[nH]1`, the result was inactive.

Turning to `COc1cc(C(=O)NC2CCN(C)CC2)ccc1Nc1ncc2c(n1)N(C1CCCC1)CC(F)(F)C(=O)N2C`, the call was inactive.

Turning to `CCCCCCCCOc1ccc(C(=O)c2ccccc2)c(O)c1`, the outcome was inactive.

Regarding `O=C1O[C@H]([C@@H](O)CO)C(O)=C1O`, the result was inactive.

Take `O=C1c2ccccc2C(=O)N1CCc1noc(-c2ccc(CN3CCCCCC3)s2)n1`: the result was inactive.

`O=c1ccc2ccccc2o1`: the compound was classed as inactive.

With `O=CCCCC=O`, the compound was called inactive.

For `O=C(O)c1ccccc1C(=O)OCc1ccccc1`, the compound was classed as inactive.
